Test [1] deals with Retinoic acid receptor RXR-alpha (Homo sapiens) (UniProt P19793). In words: qHTS assay to identify small molecule agonists of the RXR signaling pathway (AID 1159527; calls by dose curve; note: nearly all actives have a fitted effect of over 35% in size). The procedure, abridged:
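Agonist-mode beta-lactamase reporter assay: HEK 293T RXR-alpha-UAS-bla cells treated 16 hr at 37 C with compounds, 9-cis retinoic acid as positive control. LiveBLAzer FRET substrate, 405 nm excitation, 460/530 nm emission.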
A general note: qHTS replaces the single test concentration by a dilution series.

Test [2] can be described thus: qHTS assay to identify small molecule agonists of the RXR signaling pathway - cell viability counter screen (AID 1159529). Note: series mostly up to about 77 µM; nearly all actives have a fitted effect of over 50% in size. The method, boiled down:
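CellTiter-Glo luminescence gave viability in the wells also read for beta-lactamase. Cells (RXR-alpha-UAS-bla HEK 293T, 2% charcoal-stripped FBS medium) had 5 hr plating, then 16 hr compound exposure at 37 C; tetraoctyl ammonium bromide served as positive control.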

Test [3] in a line: qHTS assay to identify small molecule antagonists of the retinoid acid receptor (RAR) signaling pathway - cell viability counter screen (AID 1159551). Note: nearly all actives have a fitted effect of over 35% in size. The method, boiled down:
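Measured by luminescent ATP detection, viability reflects C3RL4 cells treated 6 h at 37 C with test chemicals in the presence of 1 uM (final) retinol.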

A short description of test [4]: qHTS assay to identify small molecule antagonists of the estrogen related receptor (ERR) signaling pathway from Tox21 library - cell viability counter screen (AID 1224834). Note: nearly all actives have a fitted effect of over 30% in size. The method, boiled down: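 Seeded ERR cells were rested 6 h at 37 C/5% CO2 before compounds, positive and negative controls or DMSO were added. Incubation continued for 17.5 h, and viability was then quantified by CellTiter-Fluor fluorescence.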

In test [5] the target is Luciferin 4-monooxygenase (Photinus pyralis) (UniProt P08659). In words: qHTS assay to identify small molecule inhibitors of firefly luciferase (AID 1224835). Note: nearly all actives have a fitted effect of over 25% in size. Note: potency is the fitted concentration of half-maximal effect. The method, boiled down: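 Biochemical qHTS: compounds run as interplate titrations against purified firefly enzyme, with D-luciferin and ATP each at its KM concentration. Light output recorded by CCD imaging.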
A short description of test [6]: qHTS assay to identify small molecule agonists of the constitutive androstane receptor (CAR) signaling pathway - cell viability counter screen (AID 1224836). Note: series mostly up to about 92 µM; nearly all actives have a fitted effect of over 45% in size. The method, boiled down: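 Cell viability multiplexed with the CAR agonist screen: CellTiter-Fluor fluorescence after 23 hr at 37 C. HepG2-CYP2B6-hCAR cells got compounds at 15 concentrations with PK11195 at 0.75 uM final.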

Test [7] can be described thus: qHTS assay to identify small molecule antagonists of the constitutive androstane receptor (CAR) signaling pathway - cell viability counter screen (AID 1224837). Note: series mostly up to about 92 µM; nearly all actives have a fitted effect of over 45% in size. The method, boiled down: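 To flag cytotoxic false antagonists, HepG2 hCAR/CYP2B6-2.2kb cells were treated 23 hr with 15-concentration compound series and 50 nM CITCO at 37 C/5% CO2; CellTiter-Fluor fluorescence was the measured end point.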

Test [8] in a line: qHTS assay to identify small molecule antagonists of the estrogen related receptor signaling pathway with the pleiotropic PPARgamma coactivator (PGC) from Tox21 10K library - cell viability counter screen (AID 1224840; active = well fitted cell-killing curve with a large enough effect in the repeat runs, not every such curve was filed as active; note: nearly all actives have a fitted effect of over 40% in size). The procedure, abridged:
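Seeded PGC/ERR cells (2,000/well, 6 h, 37 C/5% CO2) get compound by pin tool; 17.5 h incubation at 37 C; CellTiter-Fluor added, 30 min, fluorescence measured.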

Test [9] in a line: qHTS assay to identify small molecule antagonists of the retinoic acid receptor (RAR) signaling pathway (AID 1159552; note: nearly all actives have a fitted effect of over 50% in size). The procedure, abridged: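 Luminescent RARE reporter read-out in C3RL4 cells: 6 hr co-treatment at 37 C of test compounds with retinol at 1 uM final. Cells plated overnight beforehand; luciferase reagent incubated 30 min at room temperature before reading.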
Test [10] can be described thus: qHTS assay to identify small molecule agonists of the retinoic acid receptor (RAR) signaling pathway (AID 1159553). Note: potency is the fitted concentration of half-maximal effect. The procedure, abridged: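 6 hr compound exposure (DMSO vehicle) of overnight-plated C3RL4 RARE-luc cells at 37 C; luminescence quantified after 30 min RT with luciferase reagent.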
Test [11] is described as follows: qHTS assay to identify small molecule antagonists of the estrogen related receptor signaling pathway with the pleiotropic PPARgamma coactivator (PGC) from Tox21 10K library (AID 1224841; call rule not given here; note: actives are mostly falling curves and most rising ones were filed inactive; nearly all actives have a fitted effect of over 50% in size; note: potency is the fitted concentration of half-maximal effect). The method, boiled down:
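Test chemicals dissolved in DMSO were applied to pre-incubated (6 h) PGC/ERR cells at 2,000 cells/well for an 18 h, 37 C treatment; reporter luminescence was then read using One-Glo.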

A short description of test [12]: qHTS assay to identify small molecule agonists of the estrogen related receptor signaling pathway with the pleiotropic PPARgamma coactivator (PGC) from Tox21 10K library (AID 1224842). Note: nearly all actives have a fitted effect of over 15% in size. The method, boiled down:
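PGC/ERR reporter cell line, 2,000 cells per well, incubated 6 h at 37 C before 23 nL compound in DMSO was added. After 18 h at 37 C, One-Glo luminescence read following 30 min at room temperature.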

The target of test [13] is Nuclear receptor subfamily 1 group I member 3 (Homo sapiens) (UniProt Q14994). The test can be described thus: qHTS assay to identify small molecule antagonists of the constitutive androstane receptor (CAR) signaling pathway (AID 1224838).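 Note: HepG2 cells stably expressing hCAR with CYP2B6 luciferase reporter stimulated by CITCO; nearly all actives have a fitted effect of over 40% in size.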 Note: potency is the fitted concentration of half-maximal effect. The procedure, abridged: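 Human hepatoma HepG2 cells expressing hCAR and a CYP2B6 promoter (2.2 kb) luciferase construct; compound titration (15 points) with 50 nM CITCO final, 24 h at 37 C/5% CO2; luminescence via ONE-Glo after 30 min at room temperature.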

For test [14] the target is unchanged. In words: qHTS assay to identify small molecule agonists of the constitutive androstane receptor (CAR) signaling pathway (AID 1224839). Note: nearly all actives have a fitted effect of over 15% in size. Note: potency is the fitted concentration of half-maximal effect. The method, boiled down: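 Luminescent ONE-Glo read-out after 24 hr, 37 C exposure of double-stable HepG2-CYP2B6-hCAR reporter cells to a 15-point compound series, in the presence of 0.75 uM PK11195 (final).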

The structures appear in SMILES notation. Values joined by “and” are separate entries in the source; they are usually repeats but may differ in a detail not shown here. Identical values can stand only once. Inconclusive results are not listed. The source holds several records for some structures; these can differ, active in one and inactive in another. Active and inactive are the calls of the source. Unless noted, calls come from the whole dose curve; as a rule, active = well fitted curve in the direction sought with a large enough effect in the repeat runs; inconclusive = weak or mixed curves; inactive = no such curve, though single readings can be large; an effect the other way counts as inactive or inconclusive.

Chain of Luciferin 4-monooxygenase (Photinus pyralis) (P08659 whole entry, looked up): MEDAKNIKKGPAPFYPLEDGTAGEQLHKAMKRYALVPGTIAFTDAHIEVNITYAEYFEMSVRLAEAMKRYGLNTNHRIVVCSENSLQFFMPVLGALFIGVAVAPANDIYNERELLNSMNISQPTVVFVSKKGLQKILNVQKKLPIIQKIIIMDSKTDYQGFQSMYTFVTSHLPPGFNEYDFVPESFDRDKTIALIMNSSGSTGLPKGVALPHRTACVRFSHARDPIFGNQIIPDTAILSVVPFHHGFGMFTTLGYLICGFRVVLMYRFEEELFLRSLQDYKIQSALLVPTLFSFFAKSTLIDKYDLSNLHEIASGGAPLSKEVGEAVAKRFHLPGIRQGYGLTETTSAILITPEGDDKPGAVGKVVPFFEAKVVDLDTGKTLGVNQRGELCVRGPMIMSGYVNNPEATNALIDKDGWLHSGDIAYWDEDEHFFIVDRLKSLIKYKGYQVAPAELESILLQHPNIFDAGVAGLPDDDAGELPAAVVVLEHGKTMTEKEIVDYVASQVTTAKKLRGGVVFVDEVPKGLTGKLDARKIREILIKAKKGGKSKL
Chain of Nuclear receptor subfamily 1 group I member 3 (Homo sapiens) (Q14994 whole entry, looked up): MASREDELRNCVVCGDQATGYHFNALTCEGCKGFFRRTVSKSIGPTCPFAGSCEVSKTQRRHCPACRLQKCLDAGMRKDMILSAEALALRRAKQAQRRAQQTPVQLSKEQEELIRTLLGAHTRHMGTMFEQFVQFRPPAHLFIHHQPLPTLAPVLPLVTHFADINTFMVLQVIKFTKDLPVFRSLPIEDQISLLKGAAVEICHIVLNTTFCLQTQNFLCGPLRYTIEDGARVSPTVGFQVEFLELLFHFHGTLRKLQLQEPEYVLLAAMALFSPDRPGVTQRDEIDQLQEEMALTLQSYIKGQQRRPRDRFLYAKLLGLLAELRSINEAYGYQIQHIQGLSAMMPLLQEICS
Chain of Retinoic acid receptor RXR-alpha (Homo sapiens) (P19793 whole entry, looked up): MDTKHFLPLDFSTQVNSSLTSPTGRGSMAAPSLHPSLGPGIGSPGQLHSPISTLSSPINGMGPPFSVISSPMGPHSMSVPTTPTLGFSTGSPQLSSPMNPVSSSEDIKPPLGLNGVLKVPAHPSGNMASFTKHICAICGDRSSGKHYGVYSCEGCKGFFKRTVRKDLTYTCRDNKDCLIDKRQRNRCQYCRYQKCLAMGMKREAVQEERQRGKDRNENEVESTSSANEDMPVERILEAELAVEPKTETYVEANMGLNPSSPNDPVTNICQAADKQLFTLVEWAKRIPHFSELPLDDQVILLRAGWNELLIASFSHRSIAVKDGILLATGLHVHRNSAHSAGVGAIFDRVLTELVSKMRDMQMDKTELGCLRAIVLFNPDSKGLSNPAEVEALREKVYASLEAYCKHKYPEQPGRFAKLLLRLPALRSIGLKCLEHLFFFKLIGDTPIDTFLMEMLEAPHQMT

Turning to `O=[N+]([O-])c1ccc(Cl)cc1`, the Potency entry in test [1], in [4], in test [5], in test [6] and in test [7] was “inactive” in each case. For the same molecule, the result in [2] and in [3] was inactive.
For `CCCOC(=O)c1ccccc1C(=O)OCCC`, the Potency result in test [1], in [4], in [5], in [7] and in test [8] was “inactive” each time. The molecule was called inactive in test [2] and in test [3].
As to `O=C(O)c1cc(Oc2ccc(C(F)(F)F)cc2Cl)ccc1[N+](=O)[O-]`, the Potency result in test [1], in test [9], in test [10], in test [4], in [5] and in test [7] was “inactive” in each case. Moreover, the Potency result in [8] and in [12] was “inactive” in each case. The result in [2] and in test [3] was inactive. In [11], the Potency entry was “inactive and 68.9 µM (active)”.
Consider `CCNc1nc(Cl)nc(NC(C)C)n1`, for which the Potency result in [1], in test [4], in test [5], in [7], in [8] and in test [11] was “inactive” throughout. In [12], the Potency entry is “inactive”. The call in test [2] and in [3] was inactive.
Regarding `O=S(=O)(O)OOS(=O)(=O)O`, the Potency entry in [1], in test [4], in test [5], in [7] and in test [8] was “inactive” each time. The molecule was classed as inactive in test [2] and in [3].
Regarding `NNc1ccccc1`, the Potency result in [1], in test [5], in test [7] and in test [13] was “inactive” throughout. Besides, the molecule was called inactive in test [2] and in [3]. Also, the Potency in test [14] is 48 µM (active) and 68.5 µM (active).
As for `Sc1ccccc1`, the result in test [2] and in [3] was inactive. Further, the Potency result in test [4], in test [5], in test [6], in [7] and in [14] was “inactive” each time. For the same molecule, in [13], the Potency was 62 µM (active) and inactive.
`COP(=S)(OC)Oc1ccc(SC)c(C)c1`: the Potency entry in test [1], in test [9], in [4], in [7], in test [13] and in [8] was “inactive” each time. For the same molecule, the molecule was called inactive in [2] and in test [3]. For the same molecule, the Potency in [10] is 19.3 µM (active); in test [14] it was 60.4 µM (active) and 54.5 µM (active) and 23.7 µM (active).
`CC12CC1(C)C(=O)N(c1cc(Cl)cc(Cl)c1)C2=O` (centres undefined): the Potency result in test [1], in test [4], in test [5], in [6], in test [7] and in test [13] was “inactive” in each case. Besides, the Potency entry in test [14] and in test [8] was “inactive” throughout. The molecule was called inactive in test [2] and in test [3].
Consider `COP(=S)(OC)SCN1C(=O)c2ccccc2C1=O`, for which the Potency result in test [1], in test [4], in [7] and in [8] was “inactive” throughout. Moreover, the call in test [2] and in test [3] was inactive. Also, in [5], the Potency was 71.5 µM (active) and 63.3 µM (active) and inactive.
As to `O=C(O)C1C(C(=O)O)C2(Cl)C(Cl)=C(Cl)C1(Cl)C2(Cl)Cl` (centres undefined), the Potency result in test [1], in [4], in test [5], in test [7], in test [13] and in test [14] was “inactive” in each case. The Potency result in test [8] is “inactive”. The molecule was classed as inactive in test [2] and in test [3].
Turning to `C=CC(=O)OCC(CC)CCCC` (centres undefined), the Potency entry in test [1], in [9], in test [10], in test [4], in test [7] and in test [13] was “inactive” each time. Moreover, the Potency entry in [14], in test [8], in [11] and in test [12] was “inactive” in each case. Also, the molecule was called inactive in test [2] and in test [3].
In the case of `Nc1ccc([As](=O)(O)O)cc1`, the Potency result in [1], in [4], in test [5], in [6], in [7] and in [13] was “inactive” in each case. Further, the Potency result in [14] and in test [8] was “inactive” in each case. In addition, the outcome in test [2] and in test [3] was inactive.
As for `Cc1ccccc1N`, the Potency result in test [1], in test [4], in test [5], in test [6], in test [7] and in test [13] was “inactive” in each case. The Potency result in test [14] and in test [8] was “inactive” in each case. Besides, the outcome in test [2] and in test [3] was inactive.
Consider `CC(C)CCCCCCOC(=O)c1ccccc1C(=O)OCCCCCCC(C)C`, for which the Potency entry in test [1], in test [4], in test [5], in [6], in [7] and in test [13] was “inactive” throughout. The Potency result in [14] and in [8] was “inactive” in each case. Moreover, the molecule was called inactive in test [2] and in test [3].

The record behind these values is PubChem BioAssay (Tox21).
